Experimental data from PubChem BioAssay AID1159580 (chemical genetic matrix, 2015).
About 2,000 (36%) of roughly 5,500 compounds were called active. About 18% were inconclusive and are not listed. Rule as the data show it: active = normalized growth mostly below about 0.91 (no sharp cut-off); inconclusive = no clear call, values can overlap the other calls; inactive = mostly above about 0.92. The list shows a part of the results.

Test: chemical genetic growth profiling, strain panel (AID 1159580);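 also: tested at 20 µM; growth read once vehicle control cultures reached saturation at 30 °C; 1 = growth at the plate median or of vehicle wells; lower values mean less growth of the strain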
Conditions: growth OD

Measured: normalized growth

Cc1cc(O)cc(O)c1C(=O)O
inactive: S. cerevisiae deletion strains, locus YJR066W, strain TOR1, stronger effect = lower value 1.01 | S. cerevisiae deletion strains, locus YJR075W, strain HOC1, stronger effect = lower value 1.01 | S. cerevisiae deletion strains, locus YKL009W, strain mrt4, stronger effect = lower value 0.964 | S. cerevisiae deletion strains, locus YKL068W, stronger effect = lower value 0.992 | S. cerevisiae deletion strains, locus YKL085W, strain MDH1 (second series), stronger effect = lower value 1 | S. cerevisiae deletion strains, locus YKL085W, strain MDH1, stronger effect = lower value 1 | S. cerevisiae deletion strains, locus YKL160W, strain elf1, stronger effect = lower value 0.994 | S. cerevisiae deletion strains, locus YKL190W, strain CNB1, stronger effect = lower value 0.978 | S. cerevisiae deletion strains, locus YKR001C, strain vps1, stronger effect = lower value 1.01 | S. cerevisiae deletion strains, locus YKR026C, strain gcn3, stronger effect = lower value 1.02 | S. cerevisiae deletion strains, locus YKR091W, strain srl3, stronger effect = lower value 1.01 | S. cerevisiae deletion strains, locus YLL001W, strain dnm1, stronger effect = lower value 0.992 | S. cerevisiae deletion strains, locus YLL026W, stronger effect = lower value 1.02 | S. cerevisiae deletion strains, locus YLL041C, strain sdh2, stronger effect = lower value 1.03 | S. cerevisiae deletion strains, locus YLR027C, strain aat2, stronger effect = lower value 1.03 | S. cerevisiae deletion strains, locus YLR039C, strain RIC1, stronger effect = lower value 1.19 | S. cerevisiae deletion strains, locus YLR058C, strain SHM2, stronger effect = lower value 1.02 | S. cerevisiae deletion strains, locus YLR102C, strain apc9, stronger effect = lower value 1.01 | S. cerevisiae deletion strains, locus YLR113W, strain HOG1, stronger effect = lower value 1.09 | S. cerevisiae deletion strains, locus YLR221C, strain rsa3, stronger effect = lower value 1.04 | S. cerevisiae deletion strains, locus YLR258W, strain gsy2, stronger effect = lower value 1.04 | S. cerevisiae deletion strains, locus YLR262C, strain YPT6 (second series), stronger effect = lower value 1.04 | S. cerevisiae deletion strains, locus YLR268W, strain sec22, stronger effect = lower value 1.04 | S. cerevisiae deletion strains, locus YLR320W, strain mms22, stronger effect = lower value 1.03 | S. cerevisiae deletion strains, locus YLR330W, strain CHS5, stronger effect = lower value 1.01 | S. cerevisiae deletion strains, locus YLR342W, strain FKS1 (second series), stronger effect = lower value 1.02 | S. cerevisiae deletion strains, locus YLR342W, strain FKS1, stronger effect = lower value 1.03 | S. cerevisiae deletion strains, locus YLR357W, strain rsc2, stronger effect = lower value 1.01 | S. cerevisiae deletion strains, locus YLR370C, strain arc18, stronger effect = lower value 1.01 | S. cerevisiae deletion strains, locus YLR371W, strain rom2, stronger effect = lower value 0.987 | S. cerevisiae deletion strains, locus YLR384C, strain iki3, stronger effect = lower value 1.03 | S. cerevisiae deletion strains, locus YLR418C, strain cdc73, stronger effect = lower value 1.02 | S. cerevisiae deletion strains, locus YML016C, strain PPZ1, stronger effect = lower value 1.01 | S. cerevisiae deletion strains, locus YML032C, strain rad52, stronger effect = lower value 0.99 | S. cerevisiae deletion strains, locus YML120C, strain ndi1, stronger effect = lower value 1.01 | S. cerevisiae deletion strains, locus YML124C, strain tub3, stronger effect = lower value 0.989 | S. cerevisiae deletion strains, locus YMR058W, strain fet3, stronger effect = lower value 1.03 | S. cerevisiae deletion strains, locus YMR078C, strain ctf18, stronger effect = lower value 1 | S. cerevisiae deletion strains, locus YMR125W, strain sto1, stronger effect = lower value 1 | S. cerevisiae deletion strains, locus YMR129W, stronger effect = lower value 1 | S. cerevisiae deletion strains, locus YMR205C, strain PFK2, stronger effect = lower value 1 | S. cerevisiae deletion strains, locus YMR223W, strain ubp8, stronger effect = lower value 0.978 | S. cerevisiae deletion strains, locus YMR231W, strain pep5, stronger effect = lower value 1.01 | S. cerevisiae deletion strains, locus YMR307W, strain GAS1, stronger effect = lower value 1.19 | S. cerevisiae deletion strains, locus YNL067W, strain RPL9B, stronger effect = lower value 0.991 | S. cerevisiae deletion strains, locus YNL071W, strain lat1, stronger effect = lower value 1.01 | S. cerevisiae deletion strains, locus YNL153C, strain GIM3, stronger effect = lower value 0.998 | S. cerevisiae deletion strains, locus YNL183C, strain NPR1, stronger effect = lower value 1.01 | S. cerevisiae deletion strains, locus YNL209W, strain ssb2, stronger effect = lower value 1 | S. cerevisiae deletion strains, locus YNL233W, strain BNI4, stronger effect = lower value 1.04 | S. cerevisiae deletion strains, locus YNL248C, strain rpa49, stronger effect = lower value 1.03 | S. cerevisiae deletion strains, locus YNL250W, strain rad50, stronger effect = lower value 0.905 | S. cerevisiae deletion strains, locus YNL271C, strain bni1, stronger effect = lower value 0.98 | S. cerevisiae deletion strains, locus YNL298W, strain CLA4, stronger effect = lower value 1.01 | S. cerevisiae deletion strains, locus YNL307C, strain MCK1, stronger effect = lower value 1 | S. cerevisiae deletion strains, locus YNL322C, strain KRE1 (second series), stronger effect = lower value 1 | S. cerevisiae deletion strains, locus YNR049C, strain mso1, stronger effect = lower value 1.02 | S. cerevisiae deletion strains, locus YNR052C, strain pop2, stronger effect = lower value 1 | S. cerevisiae deletion strains, locus YOL012C, strain htz1 0.732 | S. cerevisiae deletion strains, locus YOL147C, strain pex11, stronger effect = lower value 0.988 | S. cerevisiae deletion strains, locus YOR001W, strain rrp6, stronger effect = lower value 1.02 | S. cerevisiae deletion strains, locus YOR061W, strain CKA2, stronger effect = lower value 1.02 | S. cerevisiae deletion strains, locus YOR069W, strain VPS5, stronger effect = lower value 1.01 | S. cerevisiae deletion strains, locus YOR070C, strain gyp1, stronger effect = lower value 1.02 | S. cerevisiae deletion strains, locus YOR080W, strain dia2, stronger effect = lower value 1.02 | S. cerevisiae deletion strains, locus YOR083W, strain WHI5, stronger effect = lower value 0.989 | S. cerevisiae deletion strains, locus YOR106W, strain vam3, stronger effect = lower value 0.98 | S. cerevisiae deletion strains, locus YOR136W, strain idh2, stronger effect = lower value 0.991 | S. cerevisiae deletion strains, locus YOR144C, strain elg1, stronger effect = lower value 0.996 | S. cerevisiae deletion strains, locus YOR184W, strain ser1, stronger effect = lower value 1.09 | S. cerevisiae deletion strains, locus YOR231W, strain MKK1, stronger effect = lower value 1.11 | S. cerevisiae deletion strains, locus YOR265W, strain rbl2, stronger effect = lower value 1.01 | S. cerevisiae deletion strains, locus YOR270C, strain vph1, stronger effect = lower value 1.07 | S. cerevisiae deletion strains, locus YOR290C, strain snf2, stronger effect = lower value 1 | S. cerevisiae deletion strains, locus YOR316C, strain cot1, stronger effect = lower value 0.977 | S. cerevisiae deletion strains, locus YPL051W, strain arl3, stronger effect = lower value 0.986 | S. cerevisiae deletion strains, locus YPL055C, strain LGE1, stronger effect = lower value 1.09 | S. cerevisiae deletion strains, locus YPL078C, strain atp4, stronger effect = lower value 0.997 | S. cerevisiae deletion strains, locus YPL106C, strain sse1, stronger effect = lower value 0.986 | S. cerevisiae deletion strains, locus YPL240C, strain hsp82, stronger effect = lower value 1.01 | S. cerevisiae deletion strains, locus YPL241C, strain CIN2, stronger effect = lower value 0.999 | S. cerevisiae deletion strains, locus YPL256C, strain CLN2, stronger effect = lower value 1.09 | S. cerevisiae deletion strains, locus YPR119W, strain clb2, stronger effect = lower value 0.981 | S. cerevisiae deletion strains, locus YPR141C, strain kar3, stronger effect = lower value 0.973 | S. cerevisiae deletion strains, locus YPR163C, strain tif3, stronger effect = lower value 1 | S. cerevisiae deletion strains, locus YPR167C, strain met16, stronger effect = lower value 0.996 | S. cerevisiae deletion strains, strain wtn01, stronger effect = lower value 1.02 | S. cerevisiae strains, strain wild type, stronger effect = lower value 1.03
